Residue numbers refer to the chain shown, from its start.

Test in all cases: PBM; 200 nM protein, PBS
Holding throughout (details): dsDNA, one strand shown

Assay [1] addresses T1, SIX6 (Homo sapiens, UniProt O95475 114-200, L167I).
T1 sequence: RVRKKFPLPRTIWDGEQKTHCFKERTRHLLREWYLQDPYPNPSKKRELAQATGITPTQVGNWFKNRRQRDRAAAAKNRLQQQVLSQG

Assay [2] has as its target T2, SIX6 (Homo sapiens, UniProt O95475 114-200, L143V).
T2 sequence: T1 sequence with L30V, I54L

Assay [3] concerns the target T3, SIX6 (Homo sapiens, UniProt O95475 114-200, H141N).
T3 sequence: T1 sequence with H28N, I54L

Assay [4] addresses T4, SIX6 (Homo sapiens, UniProt O95475 114-200, T165P).
T4 sequence: T1 sequence with T52P, I54L

For assay [5], the target named is T5, SIX6 (Homo sapiens, UniProt O95475 114-200, L167M).
T5 sequence: T1 sequence with I54M

Assay [6] deals with T6, SIX6 (Homo sapiens, UniProt O95475 114-200, L143M).
T6 sequence: T1 sequence with L30M, I54L

The target in assay [7] is T7, SIX6 (Homo sapiens, UniProt O95475 114-200, L143I).
T7 sequence: T1 sequence with L30I, I54L

Assay [8] deals with T8, SIX6 (Homo sapiens, UniProt O95475 114-200, T165G).
T8 sequence: T1 sequence with T52G, I54L

Assay [9] addresses T9, SIX6 (Homo sapiens, UniProt O95475 114-200, T139Q).
T9 sequence: T1 sequence with T26Q, I54L

Assay [10] concerns the target T10, SIX6 (Homo sapiens, UniProt O95475 114-200, T165A).
T10 sequence: T1 sequence with T52A, I54L

Assay [11] concerns the target T11, SIX6 (Homo sapiens, UniProt O95475 114-200, L167V).
T11 sequence: T1 sequence with I54V

Assay [12] concerns the target T12, SIX6 (Homo sapiens, UniProt O95475 114-200).
T12 sequence: T1 sequence with I54L

Assay [13] has as its target T13, SIX6 (Homo sapiens, UniProt O95475 114-200, T165I).
T13 sequence: T1 sequence with T52I, I54L

Take AAGTATCA: the binding signal in [1] was 11.3 upbm affinity estimate (log intensity, higher = more binding, comparable within an allelic series); in assay [2], 10.3 upbm affinity estimate (log intensity, higher = more binding, comparable within an allelic series); in [3] it was 11.2 upbm affinity estimate (log intensity, higher = more binding, comparable within an allelic series); in [4], 9.85 upbm affinity estimate (log intensity, higher = more binding, comparable within an allelic series); in assay [5] it was 10.6 upbm affinity estimate (log intensity, higher = more binding, comparable within an allelic series); in assay [6] it was 11 upbm affinity estimate (log intensity, higher = more binding, comparable within an allelic series). Further, the binding signal was 10.3 upbm affinity estimate (log intensity, higher = more binding, comparable within an allelic series) in assay [7]; 11.2 upbm affinity estimate (log intensity, higher = more binding, comparable within an allelic series) in [8]; 11.1 upbm affinity estimate (log intensity, higher = more binding, comparable within an allelic series) in [9]; 11.2 upbm affinity estimate (log intensity, higher = more binding, comparable within an allelic series) in assay [10]; 11 upbm affinity estimate (log intensity, higher = more binding, comparable within an allelic series) in [11]; 10.9 upbm affinity estimate (log intensity, higher = more binding, comparable within an allelic series) in [12]. Further, the binding signal in assay [13] was 11 upbm affinity estimate (log intensity, higher = more binding, comparable within an allelic series).
On to ATACCCAT, for which the binding signal in assay [1] is 10.6 upbm affinity estimate (log intensity, higher = more binding, comparable within an allelic series); in [2], 10.1 upbm affinity estimate (log intensity, higher = more binding, comparable within an allelic series); in assay [3], 10.6 upbm affinity estimate (log intensity, higher = more binding, comparable within an allelic series); in assay [4] it was 9.74 upbm affinity estimate (log intensity, higher = more binding, comparable within an allelic series); in assay [5], 10.4 upbm affinity estimate (log intensity, higher = more binding, comparable within an allelic series); in assay [6] it was 10.6 upbm affinity estimate (log intensity, higher = more binding, comparable within an allelic series). Moreover, the binding signal is 10.1 upbm affinity estimate (log intensity, higher = more binding, comparable within an allelic series) in assay [7]; 10.7 upbm affinity estimate (log intensity, higher = more binding, comparable within an allelic series) in assay [8]; 10.8 upbm affinity estimate (log intensity, higher = more binding, comparable within an allelic series) in [9]; 10.5 upbm affinity estimate (log intensity, higher = more binding, comparable within an allelic series) in [10]; 10.4 upbm affinity estimate (log intensity, higher = more binding, comparable within an allelic series) in assay [11]; 10.6 upbm affinity estimate (log intensity, higher = more binding, comparable within an allelic series) in assay [12]. In addition, in assay [13], the binding signal was 10.4 upbm affinity estimate (log intensity, higher = more binding, comparable within an allelic series).
With CGGCCCAA, the binding signal in assay [1] was 9.05 upbm affinity estimate (log intensity, higher = more binding, comparable within an allelic series); in [2], 8.91 upbm affinity estimate (log intensity, higher = more binding, comparable within an allelic series); in assay [3], 9.04 upbm affinity estimate (log intensity, higher = more binding, comparable within an allelic series); in [4], 8.99 upbm affinity estimate (log intensity, higher = more binding, comparable within an allelic series); in assay [5], 9.02 upbm affinity estimate (log intensity, higher = more binding, comparable within an allelic series); in [6], 8.96 upbm affinity estimate (log intensity, higher = more binding, comparable within an allelic series). Besides, the binding signal was 8.94 upbm affinity estimate (log intensity, higher = more binding, comparable within an allelic series) in assay [7]; 9.03 upbm affinity estimate (log intensity, higher = more binding, comparable within an allelic series) in [8]; 9.14 upbm affinity estimate (log intensity, higher = more binding, comparable within an allelic series) in [9]; 8.99 upbm affinity estimate (log intensity, higher = more binding, comparable within an allelic series) in assay [10]; 8.99 upbm affinity estimate (log intensity, higher = more binding, comparable within an allelic series) in assay [11]; 8.99 upbm affinity estimate (log intensity, higher = more binding, comparable within an allelic series) in assay [12]. Further, the binding signal in [13] is 9.03 upbm affinity estimate (log intensity, higher = more binding, comparable within an allelic series).
On to CGCGGCCA, for which the binding signal was 8.81 upbm affinity estimate (log intensity, higher = more binding, comparable within an allelic series) in [1]; 8.96 upbm affinity estimate (log intensity, higher = more binding, comparable within an allelic series) in [2]; 8.88 upbm affinity estimate (log intensity, higher = more binding, comparable within an allelic series) in assay [3]; 8.99 upbm affinity estimate (log intensity, higher = more binding, comparable within an allelic series) in [4]; 8.82 upbm affinity estimate (log intensity, higher = more binding, comparable within an allelic series) in assay [5]; 8.81 upbm affinity estimate (log intensity, higher = more binding, comparable within an allelic series) in assay [6]. Also, the binding signal in assay [7] was 8.93 upbm affinity estimate (log intensity, higher = more binding, comparable within an allelic series); in [8] it was 8.87 upbm affinity estimate (log intensity, higher = more binding, comparable within an allelic series); in assay [9], 8.91 upbm affinity estimate (log intensity, higher = more binding, comparable within an allelic series); in assay [10], 8.86 upbm affinity estimate (log intensity, higher = more binding, comparable within an allelic series); in assay [11], 8.96 upbm affinity estimate (log intensity, higher = more binding, comparable within an allelic series); in assay [12] it was 8.84 upbm affinity estimate (log intensity, higher = more binding, comparable within an allelic series). In addition, in assay [13], the binding signal is 8.87 upbm affinity estimate (log intensity, higher = more binding, comparable within an allelic series).
As to CGTGATAC, the binding signal was 11.2 upbm affinity estimate (log intensity, higher = more binding, comparable within an allelic series) in assay [1]; 10.3 upbm affinity estimate (log intensity, higher = more binding, comparable within an allelic series) in [2]; 11.3 upbm affinity estimate (log intensity, higher = more binding, comparable within an allelic series) in assay [3]; 9.72 upbm affinity estimate (log intensity, higher = more binding, comparable within an allelic series) in assay [4]; 10.6 upbm affinity estimate (log intensity, higher = more binding, comparable within an allelic series) in [5]; 11.1 upbm affinity estimate (log intensity, higher = more binding, comparable within an allelic series) in assay [6]. Also, the binding signal in assay [7] is 10.4 upbm affinity estimate (log intensity, higher = more binding, comparable within an allelic series); in assay [8] it was 11.3 upbm affinity estimate (log intensity, higher = more binding, comparable within an allelic series); in assay [9], 11.3 upbm affinity estimate (log intensity, higher = more binding, comparable within an allelic series); in [10] it was 11.2 upbm affinity estimate (log intensity, higher = more binding, comparable within an allelic series); in assay [11] it was 10.9 upbm affinity estimate (log intensity, higher = more binding, comparable within an allelic series); in [12], 11 upbm affinity estimate (log intensity, higher = more binding, comparable within an allelic series). Besides, the binding signal in assay [13] is 11 upbm affinity estimate (log intensity, higher = more binding, comparable within an allelic series).
GCCGCGCA: the binding signal in [1] was 8.96 upbm affinity estimate (log intensity, higher = more binding, comparable within an allelic series); in assay [2], 8.97 upbm affinity estimate (log intensity, higher = more binding, comparable within an allelic series); in [3], 8.91 upbm affinity estimate (log intensity, higher = more binding, comparable within an allelic series); in assay [4] it was 8.97 upbm affinity estimate (log intensity, higher = more binding, comparable within an allelic series); in assay [5], 8.9 upbm affinity estimate (log intensity, higher = more binding, comparable within an allelic series); in assay [6], 8.97 upbm affinity estimate (log intensity, higher = more binding, comparable within an allelic series). Moreover, the binding signal is 8.96 upbm affinity estimate (log intensity, higher = more binding, comparable within an allelic series) in assay [7]; 8.81 upbm affinity estimate (log intensity, higher = more binding, comparable within an allelic series) in assay [8]; 8.99 upbm affinity estimate (log intensity, higher = more binding, comparable within an allelic series) in assay [9]; 8.86 upbm affinity estimate (log intensity, higher = more binding, comparable within an allelic series) in [10]; 8.86 upbm affinity estimate (log intensity, higher = more binding, comparable within an allelic series) in [11]; 8.91 upbm affinity estimate (log intensity, higher = more binding, comparable within an allelic series) in assay [12]. The binding signal in [13] is 8.89 upbm affinity estimate (log intensity, higher = more binding, comparable within an allelic series).

The values are drawn from publication PMC11006913.
